Our source for the Potency and outcome values is PubChem BioAssay (NCATS).

Test [1] can be described thus: qHTS to identify inhibitors of the type 1 interferon - major histocompatibility complex class I in skeletal muscle: primary screen against the NCATS LOPAC collection (AID 1347405).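 Also: lytic HiBiT luminescence reporting HLA-B protein level.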 Also: potency is read from the fitted curve at half-maximal effect. Put shortly:
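Cells: C25cl48 human myoblasts, HiBiT-tagged HLA-B*08:01, stimulated with IFN-beta 4.0 ng/ml. Compounds are titrated 1:4.3 over 7 points from 46 uM final and incubated 24 hrs; endogenous MHC class I is quantified by HiBiT lytic luminescence.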
Background: qHTS replaces the single test concentration by a dilution series.

Test [2] in a line: qHTS for inhibitors of adenylyl cyclases using a fission yeast platform: a pilot screen against the NCATS LOPAC library (AID 1347410). In outline:
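GFP from fbp1-GFP reporter, read by Acumen laser cytometry, indicates AC inhibition in fission yeast expressing AC9, GNAS and PDE4D2. Cells grown 18 h in the dark at 30C with compounds, final up to 57 uM.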

Test [3] addresses Protein phosphatase 1D (Homo sapiens) (UniProt O15297). The test can be described thus: RapidFire Mass Spectrometry qHTS Assay for Modulators of WT P53-Induced Phosphatase 1 (WIP1) (AID 1347424).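 Also: amount of dephosphorylated VEPPL-S-QETFS peptide product formed by WIP1; series mostly up to about 63 µM.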 Put shortly:
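10 nM WIP1 preincubated with compounds 1 hr at room temperature in pH 7.5 Tris buffer with 30 mM MgCl2, 1 mM TCEP; 2 uM VEPPL-pS-QETFS phosphopeptide for 5 min, formic acid quench; dephosphorylated product quantified by RapidFire MS against labelled standard.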

For test [4] the target is unchanged. The experiment in a line: Rhodamine-PBP qHTS Assay for Modulators of WT P53-Induced Phosphatase 1 (WIP1) (AID 1347425). In outline:
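Steps: enzyme with Rh-PBP sensor and compounds, room-temperature incubation of 1 hr, baseline read, addition of VEPPL-pS-QETFS (10 uM final), kinetic fluorescence reads at 525/598 nm. Activity equals final minus baseline signal.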

Test [5] deals with Single-stranded DNA cytosine deaminase (Homo sapiens) (UniProt Q9GZX7). The test can be described thus: Validation qHTS assay for inhibitors of Activation Induced Cytidine Deaminase (AID): AID signal (AID 1347429). Put shortly: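 In this coupled qHTS, AID deaminates a FRET-labelled ssDNA substrate in the presence of UDG over 4 hr at room temperature. Compounds span up to 114 uM final.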
Chain of Single-stranded DNA cytosine deaminase (Homo sapiens) (Q9GZX7 whole entry, looked up): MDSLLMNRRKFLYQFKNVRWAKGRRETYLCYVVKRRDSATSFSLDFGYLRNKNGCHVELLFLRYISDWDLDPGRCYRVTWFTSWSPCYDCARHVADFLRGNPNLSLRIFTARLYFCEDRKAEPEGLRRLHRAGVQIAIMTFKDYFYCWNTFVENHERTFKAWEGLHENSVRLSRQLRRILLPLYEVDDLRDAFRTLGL

Test [6] is described as follows: Primary qHTS for inhibitors of La Crosse Virus (LACV) - induced cell death in SH-SY5Y cells (AID 1508616).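 Also: top concentration of the series differs between compounds; higher means more rescue of cells from virus-induced death.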 In outline: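 Readout was luminescence from ATPLite 1step added after a 6-day LACV infection (0.01 MOI) of SH-SY5Y cells that had received pin-transferred compound 24 hr after seeding.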
Test [7] concerns the target Calcium and integrin-binding protein 1 (Homo sapiens) (UniProt Q99828). The experiment in a line: Primary qHTS for Identification of Calcium Integrin Binding Protein 1 (CIB1) Competitor (AID 1508620). Also: top concentration of the series differs between compounds. Put shortly: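 Fluorescence polarization competition: GST-tagged CIB1 (1 uM final) preincubated with compound 15 min at room temperature, then FITC-labelled alphaIIb peptide (100 nM final) added. After 15 min at room temperature, polarization read at Ex 480/Em 540.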

Test [8] in a line: Primary qHTS for small molecule stabilizers of the endoplasmic reticulum resident proteome: Secreted ER Calcium Modulated Protein (SERCaMP) assay (AID 1508630). Put shortly:
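GLuc-SERCaMP-expressing SH-SY5Y cells, pretreated 16 h with compound, are challenged with thapsigargin to empty ER calcium stores; after 4 h, coelenterazine is added directly to the medium and luminescence is imaged.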

Test [9] has as its target Cytochrome P450 2D6 (Homo sapiens) (UniProt P10635). The test can be described thus: Cytochrome P450 family 2 subfamily D member 6 (CYP2D6) small molecule antagonists: luciferase biochemical (cell-free) qHTS assay (AID 1645840; active = well fitted curve in the direction sought with a large enough effect in the repeat runs; an effect the other way counts as inactive or inconclusive; also: nearly all actives have a fitted effect of over 55% in size; also: potency is read from the fitted curve at half-maximal effect). Put shortly:
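P450-Glo luminescent screen: recombinant CYP2D6 enzyme–proluciferin substrate mix preincubated with compound 10 min at room temperature, then NADPH regeneration added for 1 h at room temperature. Detection reagent added for 20 min; luciferin light read as relative luminescence units.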

For test [10], the target named is Cytochrome P450 2C9 (Homo sapiens) (UniProt P11712). The experiment in a line: Cytochrome P450 family 2 subfamily C member 9 (CYP2C9) small molecule antagonists: luciferase biochemical (cell-free) qHTS assay (AID 1645842; active = well fitted curve in the direction sought with a large enough effect in the repeat runs; an effect the other way counts as inactive or inconclusive; also: nearly all actives have a fitted effect of over 55% in size; also: potency is read from the fitted curve at half-maximal effect). Put shortly: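 Luminescence, after 20 min with luciferin detection reagent, reflected CYP2C9 turnover during a 1 h NADPH-driven reaction at 37C. Enzyme-substrate mix contained 0.4% bovine serum albumin and was preincubated with compound 10 min at room temperature.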
Chain of Cytochrome P450 2C9 (Homo sapiens) (P11712 whole entry, looked up): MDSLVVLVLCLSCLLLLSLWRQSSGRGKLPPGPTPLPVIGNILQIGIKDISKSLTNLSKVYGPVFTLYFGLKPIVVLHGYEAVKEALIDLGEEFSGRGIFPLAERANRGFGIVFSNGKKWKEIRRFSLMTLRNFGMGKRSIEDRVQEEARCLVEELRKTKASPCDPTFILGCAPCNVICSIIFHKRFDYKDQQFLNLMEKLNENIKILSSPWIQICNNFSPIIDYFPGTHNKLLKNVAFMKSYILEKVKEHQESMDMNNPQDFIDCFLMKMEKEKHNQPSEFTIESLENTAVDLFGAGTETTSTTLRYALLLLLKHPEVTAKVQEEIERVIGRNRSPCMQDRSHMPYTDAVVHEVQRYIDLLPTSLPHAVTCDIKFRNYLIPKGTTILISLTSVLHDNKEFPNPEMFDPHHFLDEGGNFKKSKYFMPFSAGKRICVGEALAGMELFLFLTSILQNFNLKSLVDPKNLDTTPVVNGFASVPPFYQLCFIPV

A further test concerns the target Papain (Carica papaya) (UniProt P00784). The experiment in a line: Primary qHTS assay for inhibitors of the protease papain (AID 1645873).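 Also: papain turnover of Z-FR-AMC read as the AMC fluorescence gain over 10 min; series mostly up to about 50 µM.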
Test [11] can be described thus: Primary qHTS for inhibitors of nuclear receptor binding SET domain protein 2 (NSD2) in an isogenic RCH-ACV NSD2 p.E1099K mutant (9B) (AID 1645876). Also: nearly all actives have a fitted effect of over 70% in size. Also: potency is read from the fitted curve at half-maximal effect.
Test [12] can be described thus: Validation qHTS assay for inhibitors of Activation Induced Cytidine Deaminase (AID): UDG Counterscreen signal (AID 1347427). In outline: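 Counterscreen read of UDG activity (2 U/mL, 4/3x) in the FRET deamination format with AID (1 uM, 4/3x), DJC20/DJC23 substrates (250 nM, 4x), 4 h at room temperature. NaOH stop, fluorescence at 560 ex/665 em.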
Test [13] concerns the target Calcium and integrin-binding protein 1 (Homo sapiens) (UniProt Q99828). The experiment in a line: Validation qHTS for Identification of Calcium Integrin Binding protein 1 (CIB1) Competitor (AID 1508618). Put shortly: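 In this qHTS validation, the LOPAC set (up to 114 uM) was tested for blocking CIB1 binding to a fluorescein-tagged alphaIIb peptide, with FP detection at 480/540 nm.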

Test [14] is described as follows: A High-Content qHTS Against Drug Library for the Identification of Small Molecules that Inhibit DYT1 Early Onset Primary Dystonia-Associated Cell Pathology (AID 1645839; calls by dose curve; also: series mostly up to about 46 µM). In outline:
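Flp-In T-REx 293 cells with tetracycline-inducible EGFP-delE hTOR1A (WT EGFP-hTOR1A as reference), 800 cells/well; compound added with tetracycline, 48 h at 37 C. Fixed, permeabilized cells imaged; %pathology (punctate TorsinA) primary, cell count counterscreen.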

Molecules are shown by their SMILES. “And” between values parts separate entries of the source, which are not always exact repeats. Identical values can stand only once. A number with no mark means an inactive call. Results filed as inconclusive are left out. The source made the active and inactive calls. Unless noted, calls follow the shape of the dose curve; as a rule, active = well fitted curve in the direction sought with a large enough effect; inconclusive = small, poorly fitted or top-dose-only effect, or another doubt; inactive = no such curve, though single readings can be large; an effect the other way counts as inactive or inconclusive.

Chain of Calcium and integrin-binding protein 1 (Homo sapiens) (Q99828 whole entry, looked up): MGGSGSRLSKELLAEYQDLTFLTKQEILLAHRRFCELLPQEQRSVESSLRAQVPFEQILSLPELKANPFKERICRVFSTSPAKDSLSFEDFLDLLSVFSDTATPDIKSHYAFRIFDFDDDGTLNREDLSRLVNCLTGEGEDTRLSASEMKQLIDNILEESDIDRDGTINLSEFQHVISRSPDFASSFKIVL
Chain of Protein phosphatase 1D (Homo sapiens) (O15297 whole entry, looked up): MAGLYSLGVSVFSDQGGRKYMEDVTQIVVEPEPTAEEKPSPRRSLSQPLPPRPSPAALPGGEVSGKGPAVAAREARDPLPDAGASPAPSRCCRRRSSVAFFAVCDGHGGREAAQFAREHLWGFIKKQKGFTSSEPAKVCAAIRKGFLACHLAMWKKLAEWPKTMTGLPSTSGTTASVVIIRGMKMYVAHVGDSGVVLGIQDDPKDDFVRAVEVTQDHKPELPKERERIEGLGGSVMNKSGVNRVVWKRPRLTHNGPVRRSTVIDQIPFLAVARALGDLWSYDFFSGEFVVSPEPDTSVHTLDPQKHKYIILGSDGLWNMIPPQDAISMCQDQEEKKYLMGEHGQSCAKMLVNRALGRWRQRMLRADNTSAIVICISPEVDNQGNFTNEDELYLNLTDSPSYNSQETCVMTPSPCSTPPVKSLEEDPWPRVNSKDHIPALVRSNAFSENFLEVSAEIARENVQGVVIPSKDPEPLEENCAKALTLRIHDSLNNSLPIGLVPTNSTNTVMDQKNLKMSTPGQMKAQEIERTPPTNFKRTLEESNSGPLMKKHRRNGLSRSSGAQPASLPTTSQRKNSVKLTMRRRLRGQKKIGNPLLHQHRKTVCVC
Chain of Cytochrome P450 2D6 (Homo sapiens) (P10635 whole entry, looked up): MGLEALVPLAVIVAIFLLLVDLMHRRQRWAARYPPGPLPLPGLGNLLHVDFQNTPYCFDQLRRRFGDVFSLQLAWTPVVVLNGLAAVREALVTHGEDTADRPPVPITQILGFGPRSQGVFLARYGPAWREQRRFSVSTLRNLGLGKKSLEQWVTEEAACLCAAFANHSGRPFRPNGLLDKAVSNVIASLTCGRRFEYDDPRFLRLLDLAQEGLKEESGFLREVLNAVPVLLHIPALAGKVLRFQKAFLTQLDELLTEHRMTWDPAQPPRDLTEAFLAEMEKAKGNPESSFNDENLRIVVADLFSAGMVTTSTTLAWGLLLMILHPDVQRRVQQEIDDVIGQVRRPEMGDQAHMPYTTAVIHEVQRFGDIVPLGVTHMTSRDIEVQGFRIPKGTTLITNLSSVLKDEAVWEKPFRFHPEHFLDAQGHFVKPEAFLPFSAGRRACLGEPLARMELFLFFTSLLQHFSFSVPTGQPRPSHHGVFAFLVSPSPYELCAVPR
Chain of Papain (Carica papaya) (P00784 whole entry, looked up, the tested form may be a part): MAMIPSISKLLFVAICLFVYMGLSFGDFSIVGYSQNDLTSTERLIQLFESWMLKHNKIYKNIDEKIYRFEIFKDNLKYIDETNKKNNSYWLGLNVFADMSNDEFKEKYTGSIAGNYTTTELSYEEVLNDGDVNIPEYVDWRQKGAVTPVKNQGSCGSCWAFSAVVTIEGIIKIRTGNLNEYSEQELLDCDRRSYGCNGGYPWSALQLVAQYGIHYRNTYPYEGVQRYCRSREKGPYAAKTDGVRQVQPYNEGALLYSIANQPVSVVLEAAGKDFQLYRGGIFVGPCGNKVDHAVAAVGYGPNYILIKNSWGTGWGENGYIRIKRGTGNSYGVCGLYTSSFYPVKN

`CCCOc1ccccc1-c1nc2n[nH]nc2c(=O)[nH]1`: the Potency entry in [1], in test [3], in test [5], in test [6], in test [7] and in [8] was “inactive” in each case. Moreover, the Potency result (in test [9]; in [10]; in the test with Papain (Carica papaya)) was “inactive” each time. Further, the result in test [2] and in [4] was inactive.

`C[C@H](CS)C(=O)N1CCC[C@H]1C(=O)O`: the compound was classed as inactive in test [2] and in test [4]. For the same compound, the Potency entry in test [3], in [6], in test [8], in [9], in [10] and in test [11] was “inactive” throughout.

With `CCCCCCCC/C=C\CCCCCCCC(=O)NCc1ccc(O)c(OC)c1`, the Potency result in test [1], in test [5], in test [6], in [7], in test [8] and in [9] was “inactive” in each case. For the same compound, the Potency entry in the test with Papain (Carica papaya) was “inactive”. In addition, the compound was called inactive in [2], in [4], in test [12] and in test [13]. In addition, the Potency in [10] was 1.1 µM (active) and 1.69 µM (active); in test [11] it was 2.66 µM (active).

For `CCCCNc1c(C(=O)OCC)c(C)nc2c1cnn2CC`, the Potency result in test [1], in [3], in test [5], in [6], in test [7] and in test [14] was “inactive” in each case. For the same compound, the Potency result with Papain (Carica papaya) was “inactive”. The call in [2], in test [4] and in test [13] was inactive. Besides, in test [10], the Potency is 17400 nM (active).

For `CCN(CC)CCOCCOC(=O)C1(c2ccccc2)CCCC1`, the Potency result (in [1]; in test [5]; in test [6]; in test [7]; in test [10]; in the test with Papain (Carica papaya)) was “inactive” throughout. In addition, the Potency result in test [11] is “inactive”. For the same compound, the compound was classed as inactive in [2], in [4], in [12] and in test [13].

Turning to `COc1cc2c(cc1OC)-c1cc(=Nc3c(C)cc(C)cc3C)n(C)c(=O)n1CC2`, the outcome in [2], in test [4], in test [12] and in test [13] was inactive. Besides, the Potency result in test [5], in test [6] and in test [7] was “inactive” throughout. Moreover, the Potency is 12.3 µM (active) in test [9], 490 nM (active) in test [10] and 15 µM (active) in test [11].

`C[C@]12C=CC(=O)C=C1CC[C@H]1[C@@H]3C[C@@H](O)[C@](O)(C(=O)CO)[C@@]3(C)C[C@H](O)[C@@]12F`: the outcome in test [2] and in test [4] was inactive. The Potency entry in [3], in test [5], in test [6], in test [8], in [9] and in test [10] was “inactive” throughout. For the same compound, the Potency entry (in the test with Papain (Carica papaya); in [11]) was “inactive” throughout.

As for `Cc1nnc(SCC2=C(C(=O)O)N3C(=O)[C@@H](NC(=O)Cn4cnnn4)[C@H]3SC2)s1`, the compound was classed as inactive in test [2] and in test [4]. Moreover, the Potency result (in [3]; in test [6]; in test [8]; in test [14]; in test [10]; with Papain (Carica papaya)) was “inactive” each time. For the same compound, in test [11], the Potency entry is “inactive”.

Turning to `CCOC(=O)C1=C(C)NC(C)=C(C(=O)OC)C1c1cccc([N+](=O)[O-])c1` (stereo unspecified), the Potency in [1] is 12.6 µM (active); in test [9], 13.8 µM (active); in [10] it was 436 nM (active). For the same compound, the result in test [2] and in test [12] was inactive. Further, the Potency entry (in test [5]; in [6]; in test [7]; in test [8]; in the test with Papain (Carica papaya)) was “inactive” throughout.

Consider `CCN(CC)CCNC(=O)c1cc(S(C)(=O)=O)ccc1OC`, for which the Potency entry in test [1], in test [5], in test [6], in test [7], in test [8] and in test [14] was “inactive” in each case. In addition, the Potency result (in test [10]; with Papain (Carica papaya); in [11]) was “inactive” throughout. Besides, the outcome in test [2], in test [4], in test [12] and in [13] was inactive.
